Experimental data published in PubChem BioAssay (Tox21).
Records with an inconclusive call do not appear. Activity calls are given as the source filed them. Unless noted, calls follow the shape of the full dose curve.

Tests used:
[1] = Nuclear factor erythroid 2-related factor 2/antioxidant responsive element (Nrf2/ARE) small molecule agonists: qHTS cell viability counter screen in human keratinocytes (AID 1919968; active = well fitted curve in the direction sought with a large enough effect in the repeat runs; an effect the other way counts as inactive or inconclusive; also: nearly all actives have a fitted effect of over 55% in size)
In short: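 Viability counter-screen: KeratinoSens reporter cells, DMSO-delivered compounds, 23 h at 37 C, CellTiter-Fluor fluorescence.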

[2] = Nuclear factor erythroid 2-related factor 2/antioxidant responsive element (Nrf2/ARE) small molecule agonists: luciferase reporter gene qHTS assay in human keratinocytes (AID 1919969); also: nearly all actives have a fitted effect of over 35% in size; also: potency is read from the fitted curve at half-maximal effect
[3] = molecular target: Gonadotropin-releasing hormone receptor (Homo sapiens) (UniProt P30968); assay: Human gonadotropin-releasing hormone receptor (GnRHR) small molecule agonists, calcium flux assay in GnRHR-HEK293 cells (AID 1920063); also: nearly all actives have a fitted effect of over 35% in size
Gonadotropin-releasing hormone receptor (Homo sapiens), sequence (P30968 whole entry, looked up): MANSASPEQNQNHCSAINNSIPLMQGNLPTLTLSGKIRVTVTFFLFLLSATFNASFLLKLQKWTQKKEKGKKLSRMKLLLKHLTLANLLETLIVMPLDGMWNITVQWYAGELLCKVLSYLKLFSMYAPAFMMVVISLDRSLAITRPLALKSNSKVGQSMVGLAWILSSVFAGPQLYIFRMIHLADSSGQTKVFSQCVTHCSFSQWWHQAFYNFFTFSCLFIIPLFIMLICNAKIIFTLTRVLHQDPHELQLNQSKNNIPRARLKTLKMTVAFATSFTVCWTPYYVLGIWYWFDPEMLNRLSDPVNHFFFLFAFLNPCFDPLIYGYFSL
In short: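 Tox21-format agonist screen using human GnRHR-expressing HEK293 cells and a fluorescent calcium dye; kinetic 3-min fluorescence reading after compound addition, 15-point concentration series run in triplicate.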

[4] = molecular target: KiSS-1 receptor (Homo sapiens) (UniProt Q969F8); assay: Human kisspeptin (KISS1R) small molecule agonists, calcium flux assay in KISS1R-HEK293 cells (AID 1920064; active = well fitted curve in the direction sought with a large enough effect in the repeat runs; an effect the other way counts as inactive or inconclusive)
KiSS-1 receptor (Homo sapiens), sequence (Q969F8 whole entry, looked up): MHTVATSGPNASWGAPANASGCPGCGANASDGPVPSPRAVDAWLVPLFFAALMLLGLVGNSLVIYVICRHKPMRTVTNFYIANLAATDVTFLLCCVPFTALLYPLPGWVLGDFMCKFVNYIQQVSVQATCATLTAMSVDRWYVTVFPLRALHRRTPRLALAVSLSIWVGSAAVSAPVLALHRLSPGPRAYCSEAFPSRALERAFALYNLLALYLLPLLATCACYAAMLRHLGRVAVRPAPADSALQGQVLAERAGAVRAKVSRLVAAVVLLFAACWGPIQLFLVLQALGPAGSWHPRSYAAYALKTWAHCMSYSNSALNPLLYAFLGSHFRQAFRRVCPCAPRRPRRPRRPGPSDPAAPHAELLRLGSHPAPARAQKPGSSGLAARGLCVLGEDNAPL
In short: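 Intracellular calcium mobilization in KISS1R-HEK293 cells was recorded by fluorescence (Ex/Em 480/540) for 3 min following compound addition to cells pre-loaded 1 h with calcium dye.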

[5] = G protein-coupled receptor (GPCR) small molecule agonists, calcium flux assay: HEK293 wild type cell line counter screen (AID 1920065)
In short: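 In this agonist-mode screen, ATP is the positive control and DMSO the vehicle. Cells grow 18 h before a 1 h dye incubation at 37 C; signal is taken at Ex/Em 480/540 over 3 min.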

[6] = p53 small molecule agonists, cell-based qHTS assay with human liver microsomes (AID 1963577);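 also: p53 response element beta-lactamase reporter cells with liver microsomes plus NADPH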
In short: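 Steps: plate p53RE-bla cells, incubate 5 h at 37 C; add compound in DMSO; add microsomes (0.5 mg/mL final) and NADPH (0.5 mg/mL final); incubate 16 h at 37 C; add LiveBLAzer, 2 h RT; read fluorescence.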

[7] = p53 small molecule agonists, cell-based qHTS assay with rat liver microsomes (AID 1963578)
In short: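 Metabolic activation is supplied by rat liver microsomes with NADPH (each 0.5 mg/mL final). p53RE-bla cells incubate with compound 16 h at 37 C; reporter activity is measured by LiveBLAzer fluorescence.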

[8] = p53 small molecule agonists, cell-based qHTS assay with human liver microsomes: qHTS cell viability counter screen (AID 1963579); also: nearly all actives have a fitted effect of over 45% in size
In short: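 After the 460/530 nm beta-lactamase read, CellTiter-Glo was added to the same wells and luminescence measured after 30 min at room temperature, giving viability of p53RE-bla cells treated 16 h with compounds plus microsomes and NADPH.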

[9] = p53 small molecule agonists, cell-based qHTS assay with rat liver microsomes: qHTS cell viability counter screen (AID 1963580); also: nearly all actives have a fitted effect of over 45% in size
In short: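 In HCT-116 cells carrying a p53 response element-bla reporter, compounds were metabolically activated in situ by rat liver microsomes with NADPH over 16 h. Cell ATP content then served as the cytotoxicity measure.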

[10] = p53 small molecule agonists, cell-based qHTS assay: qHTS cell viability counter screen (AID 1963581); also: nearly all actives have a fitted effect of over 45% in size
In short: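 Compounds are pinned onto HCT-116 p53RE-bla cells and left 16 h at 37 C. Following the reporter FRET read, ATP is quantified by CellTiter-Glo luminescence after 30 min at room temperature.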

[11] = p53 small molecule agonists, cell-based qHTS assay (AID 1963582; active = well fitted activation curve with a large enough effect in the signal ratio in the repeat runs, not every such curve was filed as active; the % refers to the signal ratio)
In short: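 Agonist activity was scored from beta-lactamase FRET fluorescence in p53RE-bla cells treated 16 h at 37 C with compounds in DMSO, substrate incubation being 2 h at room temperature.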

[12] = molecular target: 5-hydroxytryptamine receptor 2A (Homo sapiens) (UniProt P28223); assay: 5-hydroxytryptamine receptor 2A (HTR2A) small molecule antagonists, cell-based qHTS assay (AID 1963586); also: nearly all actives have a fitted effect of over 45% in size
5-hydroxytryptamine receptor 2A (Homo sapiens), sequence (P28223 whole entry, looked up): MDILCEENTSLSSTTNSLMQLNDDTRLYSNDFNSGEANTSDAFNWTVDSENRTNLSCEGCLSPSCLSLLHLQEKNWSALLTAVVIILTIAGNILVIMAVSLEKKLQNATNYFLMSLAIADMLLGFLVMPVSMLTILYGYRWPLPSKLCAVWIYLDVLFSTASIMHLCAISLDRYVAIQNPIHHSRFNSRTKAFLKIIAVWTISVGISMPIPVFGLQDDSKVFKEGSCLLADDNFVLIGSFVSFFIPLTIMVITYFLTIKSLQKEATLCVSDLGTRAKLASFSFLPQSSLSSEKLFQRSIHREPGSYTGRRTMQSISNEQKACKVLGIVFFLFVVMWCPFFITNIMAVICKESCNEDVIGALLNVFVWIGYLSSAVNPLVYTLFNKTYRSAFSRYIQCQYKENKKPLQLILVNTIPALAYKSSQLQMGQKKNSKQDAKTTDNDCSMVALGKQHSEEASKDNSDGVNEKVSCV
In short: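 Antagonist-mode intracellular calcium assay: DOI (4 nM) added after 5 min compound pre-incubation at room temperature to dye-loaded HTR2A-CHO cells. Fluorescence followed for 3 min, sampled every second.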

[13] = molecular target: 5-hydroxytryptamine receptor 2A (Homo sapiens) (UniProt P28223); assay: 5-hydroxytryptamine receptor 2A (HTR2A) small molecule agonists, cell-based qHTS assay (AID 1963587); also: nearly all actives have a fitted effect of over 30% in size
In short: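 HTR2A-CHO cells, plated 18 h at 37 C/5% CO2, dye-loaded 1 h at 37 C; compounds in DMSO added by pin tool (agonist mode). Intracellular calcium flux read as kinetic fluorescence on FDSS over 2 min at 1 s intervals.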

[14] = molecular target: Muscarinic acetylcholine receptor M1 (Homo sapiens) (UniProt P11229); assay: Cholinergic receptor muscarinic 1 (CHRM1) small molecule antagonists, cell-based qHTS assay (AID 1963588); also: nearly all actives have a fitted effect of over 40% in size
Muscarinic acetylcholine receptor M1 (Homo sapiens), sequence (P11229 whole entry, looked up): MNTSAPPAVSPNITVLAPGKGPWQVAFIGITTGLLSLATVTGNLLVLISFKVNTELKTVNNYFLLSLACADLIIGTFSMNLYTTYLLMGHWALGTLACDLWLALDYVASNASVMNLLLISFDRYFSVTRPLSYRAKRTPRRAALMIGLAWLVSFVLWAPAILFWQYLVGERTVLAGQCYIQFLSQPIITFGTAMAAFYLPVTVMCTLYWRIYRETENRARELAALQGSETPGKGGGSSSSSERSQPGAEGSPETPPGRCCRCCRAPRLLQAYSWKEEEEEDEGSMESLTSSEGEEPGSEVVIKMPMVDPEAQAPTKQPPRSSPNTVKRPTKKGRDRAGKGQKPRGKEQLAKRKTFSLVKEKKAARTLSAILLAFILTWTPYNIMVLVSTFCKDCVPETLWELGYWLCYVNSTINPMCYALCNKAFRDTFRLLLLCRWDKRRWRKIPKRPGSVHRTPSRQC
In short: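 CHRM1-CHO calcium-flux assay, antagonist mode. Cells were seeded 18 h, dye-loaded 1 h at 37 C and given compound for 5 min at RT, then acetylcholine was added at 50nM. FDSS fluorescence was read 3 min; 15 concentrations, three runs.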

[15] = molecular target: Muscarinic acetylcholine receptor M1 (Homo sapiens) (UniProt P11229); assay: Cholinergic receptor muscarinic 1 (CHRM1) small molecule agonists, cell-based qHTS assay (AID 1963589); also: nearly all actives have a fitted effect of over 35% in size
In short: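 Stable CHRM1-CHO cells (human receptor) were incubated 18 h, dye-loaded for 1 h at 37 C and exposed to test compounds for agonist activity, with calcium-dependent fluorescence followed kinetically.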

[16] = cAMP Responsive Elements (CRE) small molecule agonists, cell-based qHTS assay (AID 1963590)
In short: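 FRET-based beta-lactamase readout (LiveBLAzer B/G, 2 h RT) quantified CRE activation in HEK 293T CRE-bla cells after 3 h treatment with DMSO-dissolved compounds.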

[17] = cAMP Responsive Elements (CRE) small molecule antagonists, cell-based qHTS assay (AID 1963591; active = well fitted inhibition curve with a large enough effect in the signal ratio in the repeat runs, not every such curve was filed as active; the % refers to the signal ratio)
In short: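 qHTS in CRE-bla HEK 293T cells: compound in DMSO, then 0.25 uM NKH477 (final), 3 h at 37 °C/5% CO2; beta-lactamase FRET read-out after 2 h substrate incubation.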

[18] = molecular target: Beta-2 adrenergic receptor (Homo sapiens) (UniProt P07550); assay: Adrenergic beta2 receptor (ADRB2) small molecule antagonists, cell-based qHTS assay (AID 1963592); also: series mostly up to about 92 µM; nearly all actives have a fitted effect of over 50% in size
Beta-2 adrenergic receptor (Homo sapiens), sequence (P07550 whole entry, looked up): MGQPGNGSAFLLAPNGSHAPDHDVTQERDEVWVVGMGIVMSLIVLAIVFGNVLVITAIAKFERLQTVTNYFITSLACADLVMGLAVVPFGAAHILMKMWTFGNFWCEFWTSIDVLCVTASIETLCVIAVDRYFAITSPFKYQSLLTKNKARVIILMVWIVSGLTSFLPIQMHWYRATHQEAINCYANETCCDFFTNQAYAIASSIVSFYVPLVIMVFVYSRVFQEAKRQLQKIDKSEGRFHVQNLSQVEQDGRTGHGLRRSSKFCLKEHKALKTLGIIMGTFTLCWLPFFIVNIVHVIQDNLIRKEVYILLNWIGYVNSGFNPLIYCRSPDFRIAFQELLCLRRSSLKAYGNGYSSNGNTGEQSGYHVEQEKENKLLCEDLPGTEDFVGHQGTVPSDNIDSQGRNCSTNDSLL
In short: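 Cells (CHO, stable ADRB2 overexpression) incubated 18-20hr at 37C; compounds added from DMSO; agonist mix (1nM isoproterenol, 100uM IBMX, 25uM Ro-20-1724) added; 0.5hr RT; d2-cAMP and anti-cAMP-cryptate added; 1hr RT; 665/615 nm read.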

[19] = molecular target: D(2) dopamine receptor (Homo sapiens) (UniProt P14416); assay: Dopamine D2 receptor (DRD2) small molecule agonists, cell-based qHTS assay (AID 1963594); also: nearly all actives have a fitted effect of over 35% in size
D(2) dopamine receptor (Homo sapiens), sequence (P14416 whole entry, looked up): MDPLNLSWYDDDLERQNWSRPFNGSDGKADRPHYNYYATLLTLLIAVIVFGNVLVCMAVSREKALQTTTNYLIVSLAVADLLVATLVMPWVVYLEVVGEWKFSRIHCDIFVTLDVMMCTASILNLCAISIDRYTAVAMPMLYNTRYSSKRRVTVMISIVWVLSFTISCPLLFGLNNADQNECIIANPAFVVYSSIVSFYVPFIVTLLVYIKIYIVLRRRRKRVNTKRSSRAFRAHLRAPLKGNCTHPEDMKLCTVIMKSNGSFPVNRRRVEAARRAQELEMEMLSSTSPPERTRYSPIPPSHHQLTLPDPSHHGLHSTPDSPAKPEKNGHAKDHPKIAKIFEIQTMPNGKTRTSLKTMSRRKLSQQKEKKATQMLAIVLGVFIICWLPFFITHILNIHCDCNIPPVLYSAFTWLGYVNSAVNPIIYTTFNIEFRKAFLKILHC
In short: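 HEK293 cells stably expressing DRD2 were cultured 24 h at 37 C, then given Ro20-1724 (0.1 mM final) and compounds for 10 min at room temperature. NKH477 (200nM) was then added for 30 min. cAMP was read by HTRF.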

[20] = molecular target: D(2) dopamine receptor (Homo sapiens) (UniProt P14416); assay: Dopamine D2 receptor (DRD2) small molecule antagonists, cell-based qHTS assay (AID 1963595; active = well fitted inhibition curve with a large enough effect in the signal ratio in the repeat runs, with a control signal flat; the % refers to the signal ratio)
In short: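 DRD2-HEK293; 0.1 mM Ro20-1724; cpd 10 min RT; NKH477 200 nM + quinpirole 12 nM, 30 min RT; HTRF cAMP (cAMP-d2/anti-cAMP cryptate), 665/620 nm ratio after 1 h.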

Measured: Potency

CCC(C)C1N=C(C)C(C)S1 (stereo not given)
inactive: all assays above

CCCCSCCCC
inactive: all assays above

C[CH2][Ge]([Cl])([CH2]C)[CH2]C
inactive: all assays above

O=[N+]([O-])c1ccccc1Nc1ccccc1
inactive: all assays above

C[Si]1(C)O[Si](C)(C)O[Si](C)(C)O[Si](C)(C)O[Si](C)(C)O1
inactive: all assays above

CCCCCC1CCC(=O)O1 (stereo not given)
inactive: all assays above

c1ccc(SCCSc2ccccc2)cc1
active: [2] 12.1 µM
inactive: all other assays above

CCO[Si](OCC)(OCC)c1ccccc1
inactive: all assays above

C[Si](C)(C)O[Si](C)(C)O[Si](C)(C)C
inactive: all assays above

CO[Si](CCCOCC1CO1)(OC)OC (stereo not given)
inactive: all assays above

CCC(C)(C)C
inactive: all assays above

CC(C)(C)c1ccc(S)cc1
active: [2] 48.6 µM
inactive: all other assays above

CC(C)(O)C(=O)O
inactive: all assays above

CCC(CO)(CO)CO
inactive: all assays above

CC(=O)CC/C=C(\C)CC/C=C(\C)CC/C=C(\C)CCC=C(C)C
active: [2] 26.6 µM
inactive: all other assays above
